GLP-1R inv ag: GLP-1 receptor (human) inverse agonism; P43220; HEK293 GLP-1R CRE-luciferase, luminescence, 24 h; GLP-1R form is constitutively active; Potency, µM (top dose mostly 38.3 µM), for the others: at the top dose activity change, negative = inhibition, actives largely listed as inhibitors; AID 624417; 410,000 tested, 1.6% active; note: % is set by controls: 0 for no effect and ±100 for the full control effect; nearly all actives have a fitted effect of over 55% in size
Target sequence (P43220 whole entry, looked up): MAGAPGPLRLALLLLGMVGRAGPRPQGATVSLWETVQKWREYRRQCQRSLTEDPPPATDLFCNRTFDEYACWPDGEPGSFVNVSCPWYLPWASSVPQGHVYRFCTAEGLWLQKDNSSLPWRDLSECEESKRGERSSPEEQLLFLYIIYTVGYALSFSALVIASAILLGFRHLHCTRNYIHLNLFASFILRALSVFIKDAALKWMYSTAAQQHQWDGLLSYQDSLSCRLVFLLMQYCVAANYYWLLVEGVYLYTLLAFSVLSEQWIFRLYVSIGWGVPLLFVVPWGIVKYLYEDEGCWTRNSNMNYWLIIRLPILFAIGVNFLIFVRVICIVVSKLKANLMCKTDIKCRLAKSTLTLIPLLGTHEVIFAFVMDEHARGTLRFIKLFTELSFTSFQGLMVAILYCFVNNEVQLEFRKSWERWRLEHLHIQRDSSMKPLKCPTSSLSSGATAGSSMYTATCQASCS
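qHTS in 1536-well format: reporter HEK293 cells expressing constitutive GLP-1R activity in DMEM + 10% Nu serum, 24 hr with compounds at 37 deg C, luminescence read after 12 min with detection reagent.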
GLP-1R agonist: agonists of human GLP-1 receptor; P43220; 380,000 tested, 0.007% active; HEK293 GLP-1R CRE-luciferase, luminescence, 4-6 h; cells express a hypersensitive GLP-1R form; AID 624172; Potency, µM (highest dose often 45.6 µM), for inactives: top-dose activation, hits mostly activators; note: % of control where 0% means no effect
GLP1R cytotox: cytotoxic in the GLP-1 receptor inverse agonist counter-screen; HEK293 cAMP-luciferase reporter cells, luminescence, 24 h; Potency, µM (highest dose often 38.3 µM), without a hit: top-dose activity change, negative = inhibition, hits mostly inhibitors; 410,000 tested, 0.13% active; AID 624418;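 note: loss of luciferase light is scored as toxicity; % is set by controls: 0 for no effect and ±100 for the full control effect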
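Here, cytotoxicity is scored as loss of luminescence. The MLSMR collection was tested on cells seeded in medium containing 10% Nu serum, with a 24 hr compound exposure preceded by 12 hours of culture.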
RGS4 inh: inhibitors of human regulator of G protein signaling 4. Transcreener GDP fluorescence polarization, RGS4-accelerated GTP hydrolysis. Potency, µM (titrated, usually from 114 µM), without a hit: top-dose activity change, negative = inhibition, most hits filed as inhibitors. 390,000 tested, 0.039% active. AID 504845; note: % is set by controls: 0 for no effect and ±100 for the full control effect; nearly all actives have a fitted effect of over 75% in size
Target sequence (P49798 whole entry, looked up): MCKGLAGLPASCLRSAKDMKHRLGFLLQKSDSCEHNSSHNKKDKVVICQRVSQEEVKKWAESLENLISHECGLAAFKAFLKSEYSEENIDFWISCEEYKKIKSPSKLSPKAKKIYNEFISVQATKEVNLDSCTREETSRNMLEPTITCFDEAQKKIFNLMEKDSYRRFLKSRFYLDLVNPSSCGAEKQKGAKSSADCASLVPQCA
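MLSMR compounds (23 nl, pin-transferred) preincubated 10 min at room temperature with a 500nM (2x) first reagent, then RGS4 at 900nM (2x) plus Transcreener GDP mix added; fluorescence polarization (620/688 nm) read before and after 90 min at 30 °C.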
KAT2A inh: inhibitors of human GCN5L2 histone acetyltransferase; Q92830; GCN5L2 HAT assay, ThioGlo1 CoA-SH fluorescence; Potency, µM (series often up to 58.9 µM), for inactives: top-dose activity change, negative = inhibition, most hits filed as inhibitors; 390,000 tested, 0.21% active; AID 504327; note: % is set by controls: 0 for no effect and ±100 for the full control effect
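Preincubate 20nM GCN5L2 with compound 15 min, RT → add 50uM ThioGlo1 + 75uM H3(1-25) + 70uM acetyl-CoA → read fluorescence 0 and 20 min. Primary qHTS; fluorescent artifacts likely.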
PTHR1 agonist: agonists of human PTHR1 parathyroid hormone receptor; Potency, µM (series often up to 115 µM), inactives show at the highest dose activation, usual class: activators; HEK293 GP2 PTHR1 cells, GloSensor cAMP luminescence, 1 h; 410,000 tested, 0.075% active; note: nearly all actives have a fitted effect of over 55% in size
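HEK-293-derived GP2 cells expressing PTHR1 and a GloSensor cAMP reporter, 3,000/well, plated overnight, given luciferin plus IBMX (each 0.5 mM as added) for 1 h at 37 °C, then compound for 1 h at 37 °C. Luminescence was read after 15 min at room temperature.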
* = called active by the depositor; i = inactive; ? = inconclusive; nt = not tested or not shown; [ ] = dose if it differs, or a comment. The list is not random: actives were taken first. Their share in the collection is about 1.8%. Calls come from the whole dose curve; as a rule, active = well fitted curve in the direction sought with a large enough effect; inconclusive = small, poorly fitted or top-dose-only effect, or another doubt; inactive = no such curve, though single readings can be large; an effect the other way counts as inactive or inconclusive. Potency is the fitted concentration of half-maximal effect.

SMILES	GLP-1R inv ag	GLP-1R agonist	GLP1R cytotox	RGS4 inh	KAT2A inh	PTHR1 agonist
Cc1cc2ncn(-c3ncnc4sc5c(c34)CCCC5)c2cc1C	-43.8%	16.1%	5.8%	-1.8%	-11.0%	-14.3%
CCN(CC)S(=O)(=O)c1cc(NC(=O)Cn2ncc(Cl)c(Cl)c2=O)ccc1C	?	-5.8%	?	19.9%[11.4 µM]	?	-26.6%
COc1ccc(O)c(/C=N/NC(=S)NCCc2ccccc2)c1	2.24µM*	22.9%	6.0%	2.3%	-28.2%	-16.4%
CC(=O)c1c(C)[nH]c(C(=O)Nc2nc(C)cs2)c1C	2.24µM*	-1.3%	-2.2%	-28.5%	-9.6%	-31.9%
Cc1cc(Nc2ccccc2)n(-c2ccc(Br)cc2)n1	?	-11.5%	1.2%	10.4%	-0.6%	-59.1%[57.5 µM]
Cc1ccc(F)cc1-c1ccc(C(=O)N=C(N)N)o1	nt	nt	nt	nt	-2.4%	nt
O=C(COC(=O)c1ccc(S(=O)(=O)N2CCCCC2)cc1)NCc1ccc(F)cc1	-0.2%	-21.1%	10.4%	12.4%	-3.6%	-5.7%
CCCCCCN1C[C@H](O)[C@@H](n2cc(-c3ccc(F)cc3)nn2)C[C@@H]1c1ccccc1	5.01µM*	-1.0%	-17.7%	nt	nt	-16.9%
CCc1ccccc1-n1c(N)c(C(=O)OC)c2nc3ccccc3nc21	13.2%	13.1%	217.4%	11.0%	-9.7%	i
C(/C=C/c1ccccc1)=N/N1CCN(c2ccccc2)CC1	0.0%	-24.9%	8.9%	28.2%	-21.4%	-17.3%[57.5 µM]
C[C@H](CO)N1C[C@H](C)[C@H](CN(C)S(=O)(=O)c2cccc(F)c2)OCc2ccccc2-c2c(n(C)c3ccccc23)C1=O	11.2µM*	8.3%	-27.9%	nt	nt	-25.2%
CC1(C)Cc2cccc(C(=O)Nc3ccncc3)c2O1	-14.4%	17.8%	-4.1%	5.3%	-4.6%	-22.5%
O=C(NCCc1ccc(Cl)cc1)c1ccc2c(c1)N(Cc1cccc(Cl)c1)C(=O)c1ccccc1S2(=O)=O	-30.5%	nt	-5.5%	14.3%	-1.9%	-3.6%
CCc1ccc(C(=O)C(C)OC(=O)C2COc3ccccc3O2)cc1 (stereo not given)	20.6%	-5.1%	3.5%	-10.9%	-0.7%	i
COC(=O)CSc1ncnc2c1cnn2Cc1ccccc1	5.3%	-0.9%	-9.7%	11.9%	1.0%	i
CCCCN1CCC[C@H]1CNC(=O)c1cc(C#N)c2ccccc2c1OC	nt	nt	nt	nt	-17.1%	nt
O=C(c1cccc(-c2ccco2)c1)N1CCCC(N2CCN(c3ccc(F)cc3)CC2)C1 (stereo not given)	10µM*	-15.5%	-2.9%	-15.0%	-15.6%	-35.1%
Cc1ccc(C)c(C(=O)Nc2cc(C)nn2-c2nc(C)cc(C)n2)c1	?	6.0%	1.78µM*	27.9%	-14.0%	i
CCCCCC(=O)N1C[C@@H](O)[C@H](n2cc(COC(=O)c3ccccc3)nn2)C[C@@H]1c1ccc(C)cc1	-12.3%	9.7%	3.2%	nt	nt	-38.7%
COc1ccccc1-c1cc(C(F)(F)F)nc(S(=O)(=O)CCCC(=O)Nc2cccnc2Cl)n1	?	-2.8%	8.91µM*	-32.2%	-0.9%	-27.5%
COc1ccc(NC(=O)Cc2ccc(Cl)c(Cl)c2)cn1	-2.1%	13.0%	0.3%	16.9%	-1.5%	-10.7%
CC(C)C(=O)Nc1cccc(COc2ccc(CN(CCc3ccccc3)C(=O)OC(C)(C)C)cc2)c1	6.31µM*	-1.1%	12.7%	10.6%	nt	-30.4%
Cc1ccc(NC(=O)C2CCCN(S(=O)(=O)c3cccc4cccnc34)C2)cc1Cl (stereo not given)	10µM*	nt	-11.8%	5.3%	-4.9%	-7.1%
NC1(C(=O)O)CSSC1	?	-0.3%	11.2µM*	?	nt	-8.8%
CN(CC(=O)Nc1ccccc1Cl)C(=O)c1ccc(N2CCCCCC2)c([N+](=O)[O-])c1	?	-6.1%	-7.6%	-20.7%	-3.7%	-21.9%
SMILES	GLP-1R inv ag	GLP-1R agonist	GLP1R cytotox	RGS4 inh	KAT2A inh	PTHR1 agonist
CCCN(C(=O)c1cc2c(s1)-c1ccccc1OC2)c1ccccc1F	?	11.0%	-0.9%	-1.5%	-8.0%	-25.4%
COc1ccc(N(CC(=O)Nc2ccc(OC)c(Cl)c2)S(=O)(=O)c2c(C)noc2C)cc1	1.1%	7.7%	3.1%	-5.5%	3.0%	-31.0%
CCc1ccc(/C=C2/Sc3ccccc3N(CC(=O)NCCCN3CCOCC3)C2=O)cc1	8.91µM*	-3.5%	-9.8%	3.3%	-3.7%	4.5%
O/N=C/c1cc(Br)cc(Br)c1OCc1ccccc1	10µM*	5.2%	-5.5%	13.3%	1.5%	i
CCCCNC(=O)CSc1c2c(nc3ccc(Cl)cc13)CCCC2	-26.6%	nt	-12.3%	-8.0%	1.1%	-79.1%
CO/S(=N\S(=O)(=O)c1ccc(Cl)cc1)c1ccc([N+](=O)[O-])cc1 (stereo not given)	nt	nt	nt	11.9µM*	-11.5%	nt
CN(C)S(=O)(=O)c1ccc(S(=O)(=O)NCc2cccs2)cc1	5.6%	6.6%	-0.5%	-7.7%	-4.6%	-10.0%
COc1ccc(OCC(O)Cn2cnc(-c3ccc(Br)cc3)c2)cc1 (stereo not given)	?	1.2%	11.2%	-11.4%	-2.5%	i
O=[N+]([O-])c1cccc(C=Nc2cccc3ccccc23)c1O	-14.8%	-3.0%	-20.7%	-45.7%	35.5µM*	-10.8%
O=C1CC(c2nc3ccccc3n2CCCCOc2ccccc2)CN1c1ccccc1Cl (stereo not given)	10µM*	nt	-17.5%	-6.9%	-14.0%	-32.1%
COc1ccc(S(=O)(=O)NC(=O)C2(C)CCN2C(=O)C(C)(C)c2ccccc2)cc1 (stereo not given)	12.5%	4.0%	1.6%	nt	nt	-3.5%
CCn1cc(S(=O)(=O)NCCc2ccc(OC)c(OC)c2)cn1	3.7%	6.8%	17.7%	-1.1%	-5.8%	i
Cc1ccc(NC(=O)CC2Nc3ccccc3NC2=O)cc1Cl (stereo not given)	10µM*	-22.9%	-4.3%	-14.6%	-2.8%	-15.0%[57.5 µM]
CC(C)(C)CC(C)(C)c1ccc(O)c(CN2CCN(CCC#N)CC2)c1	11.2µM*	3.5%	-24.0%	-9.0%	-2.7%	-0.2%[57.5 µM]
c1ccc(-c2cc(-c3ccc(N4CCOCC4)cc3)nc3ccccc23)cc1	8.2%	8.0%	37.9%	8.3%	-26.8%	i
COc1ccc(CC(=O)Nc2oc(-c3ccccc3)c(-c3ccccc3)c2C#N)cc1OC	2.24µM*	-0.7%	-12.7%	-0.8%	0.5%	-15.5%[57.5 µM]
CC1CCc2c(sc(NC(=O)c3cccs3)c2C(=O)O)C1 (stereo not given)	-30.0%	0.0%	-16.6%	-4.9%	-11.2%	-25.3%

Source: PubChem BioAssay
